Source: PubChem (National Center for Advancing Translational Sciences (NCATS))
Tb PYK inh: inhibitors of Trypanosoma brucei pyruvate kinase; AID 624173; Q57TT1; Potency, µM (titrated, usually from 76.8 µM), inactives show at the highest dose activity, negative = inhibition, actives largely listed as inhibitors; 410,000 tested, 0.12% active; TbPYK enzyme, Kinase-Glo Plus ATP luminescence, 45 min; note: % is set by controls: 0 for no effect and ±100 for the full control effect; nearly all actives have a fitted effect of over 50% in size
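Quantitative HTS: titrated library compounds versus trypanosomal pyruvate kinase in TEA buffer (pH 7.2) containing KCl, MgCl2, BSA and Tween-20. Reactions were initiated with ADP, 130 uM final. Kinase-Glo Plus luminescence was read after 45 min at RT.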
LmPK inhibitor: blocks Leishmania mexicana pyruvate kinase activity; Potency, µM (doses to about 57.5 µM), for inactives: at the highest dose activity change, negative = inhibition, most hits filed as inhibitors; purified LmPK, Kinase-Glo ATP luminescence, 1 h; 290,000 tested, 0.37% active; note: % is set by controls: 0 for no effect and ±100 for the full control effect
Target sequence (Q27686 whole entry, looked up): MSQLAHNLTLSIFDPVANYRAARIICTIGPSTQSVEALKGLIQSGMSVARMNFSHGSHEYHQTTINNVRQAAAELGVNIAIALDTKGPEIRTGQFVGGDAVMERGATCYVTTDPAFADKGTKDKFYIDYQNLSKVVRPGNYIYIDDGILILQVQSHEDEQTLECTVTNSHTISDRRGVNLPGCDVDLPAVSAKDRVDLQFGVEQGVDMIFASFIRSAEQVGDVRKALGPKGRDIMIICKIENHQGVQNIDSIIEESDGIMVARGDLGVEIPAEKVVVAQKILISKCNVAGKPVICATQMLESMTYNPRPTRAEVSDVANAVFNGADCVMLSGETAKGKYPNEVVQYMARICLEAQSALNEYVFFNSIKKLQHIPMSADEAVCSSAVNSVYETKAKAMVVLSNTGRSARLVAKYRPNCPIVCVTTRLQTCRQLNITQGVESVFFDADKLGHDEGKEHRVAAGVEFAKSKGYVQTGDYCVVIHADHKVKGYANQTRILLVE
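Purified LmPK (0.1 nM) with 0.5 mM PEP and 0.1 mM ADP in imidazole buffer pH 7.2 with MgCl2/KCl, 1 h at room temperature. ATP formed was read by luciferase luminescence and normalized to no-enzyme and uninhibited controls.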
RE007 growth inh: less growth of the S. pombe RE007 Vpr strain; S. pombe RE007 Vpr strain, BacTiter-Glo ATP luminescence, 24 h; Potency, µM (series often up to 92.2 µM), without a hit: top-dose activity change, negative = less growth, actives largely listed as inhibitors; 360,000 tested, 0.21% active; active = well fitted falling curve with a large enough effect; inconclusive = small, poorly fitted or top-dose-only effect; inactive = no such curve, though single readings can be large or run the other way; note: % is set by controls: 0 for no effect and ±100 for the full control effect; nearly all actives have a fitted effect of over 50% in size
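Fission yeast strain RE007, carrying one chromosomally integrated HIV-1 vpr copy, was seeded at OD 0.01 in PMG+AL medium with 23 nL pinned compound. After 24 h at 30 °C and 99% humidity, viability was read by BacTiter-Glo luminescence.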
Sm TGR inh: blocks Schistosoma mansoni thioredoxin glutathione reductase; Potency, µM (top dose mostly 114 µM), for the others: top-dose activity change, negative = inhibition, usual class: inhibitors; Q962Y6; 360,000 tested, 3% active; purified TGR, DTNB reduction, TNB absorbance 405 nm; AID 485364; note: % is set by controls: 0 for no effect and ±100 for the full control effect; nearly all actives have a fitted effect of over 60% in size
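First, TGR (20 nM dispensed) and NADPH were mixed with compound. Second, a 15 min room-temperature incubation followed. Third, further NADPH and then DTNB were added to start the reaction. Finally, TNB absorbance was monitored kinetically.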
SARS PLpro yeast: SARS-CoV PLP inhibition in yeast; S. cerevisiae expressing SARS-CoV PLpro, growth rescue; Potency, µM (doses to about 32.9 µM), for inactives: at the highest dose activity, positive = growth rescue, usual class: activators; 330,000 tested, 0.19% active; AID 485353; calls by dose curve; note: 0% is about no effect; nearly all actives have a fitted effect of over 55% in size
NS1 inh: influenza NS1 inhibition; Potency, µM (doses to about 46.1 µM), inactives show top-dose activity, positive = more growth; AID 2326; 270,000 tested, 0.4% active; calls by dose curve; note: actives are rising curves; nearly all actives have a fitted effect of over 50% in size
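In this qHTS, NS1 from influenza A is expressed in budding yeast, where it slows growth. Cells are switched from glucose to 2% galactose medium (pH 6.0, -URA), treated with compound, and growth recovery is read at OD600.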
* hit, by the source's call; [ ] = another dose, or the depositor's remark. Shown are actives, neighbours in structure and some others; about 3.3% of the full set was active somewhere. Unless noted, calls come from the whole dose curve; as a rule, active = well fitted curve in the direction sought with a large enough effect; inconclusive = small, poorly fitted or top-dose-only effect, or another doubt; inactive = no such curve, though single readings can be large; an effect the other way counts as inactive or inconclusive. Potency is the fitted concentration of half-maximal effect.

`CCOC(=O)N1CCc2c(sc3c2c(=O)n(CCc2ccccc2)c(=O)n3CC(=O)Nc2ccc(C)cc2)C1` gave Tb PYK inh 1.5% and Sm TGR inh -1.6%.
CC(N)(Cc1ccc(O)c(O)c1)C(=O)O (stereo not drawn) was read as NS1 inh -12.1%.
`N#CCSc1nc2[nH]ncc2c(=O)n1-c1ccccc1Br` gave Tb PYK inh 12.6%, LmPK inhibitor 11.2µM*, RE007 growth inh -14.1%, Sm TGR inh -23.4%, SARS PLpro yeast -10.3% and NS1 inh -13.3%.
For Cc1nn(-c2ccc3nnc(C)n3n2)c(C)c1CCC(=O)Nc1ccc(OC(F)(F)F)cc1 the results were Tb PYK inh -2.6% and Sm TGR inh 2.4%.
Screening Cc1ccc2c(c1)N(C(=O)N1CCC(C(=O)NCCC3=CCCCC3)CC1)CC(C)O2 (stereo not drawn) returned Tb PYK inh -0.7% and Sm TGR inh 2.1%.
`Cc1ccc(-n2ncc3c(NCCCN(C)C)ncnc32)cc1Cl` gave Tb PYK inh -1.9% and Sm TGR inh 6.8%.
Screening CS(=O)(=O)N1N=C(c2ccco2)CC1c1ccc(Cl)cc1Cl (stereo not drawn) returned Tb PYK inh 10.1%, LmPK inhibitor 2.2%, RE007 growth inh 23.1%, Sm TGR inh 28.2µM*, SARS PLpro yeast 0.5% and NS1 inh -1.6%.
For Cc1ccc(-c2nc(CN3CCCCC3)cc(CN3CCCCC3)c2O)cc1 the results were Tb PYK inh -3.8%, LmPK inhibitor 1.1%, RE007 growth inh -0.7%, Sm TGR inh 20µM*, SARS PLpro yeast -0.9% and NS1 inh 3.3%.
`COc1ccc(N2C(=O)CC(SCC(=O)O)C2=O)cc1` (stereo not drawn) gave Tb PYK inh 2.6%, LmPK inhibitor 1.0%, RE007 growth inh 9.4%, Sm TGR inh -8.1%, SARS PLpro yeast -28.8% and NS1 inh -1.9%.
`CCc1nnc(NS(=O)(=O)c2ccc(NC(=O)/C=C/c3ccccc3Cl)cc2)s1` gave Tb PYK inh -0.3%, LmPK inhibitor 2.0%, RE007 growth inh 7.6%, SARS PLpro yeast 0.2% and NS1 inh 7.7%.
CCOC(=O)c1c(C)c(C(=O)N2CCN(C(=O)c3ccco3)CC2)c(C)n1C was read as Tb PYK inh -17.3%, LmPK inhibitor 7.9%, RE007 growth inh 15.6%, Sm TGR inh 7.4%, SARS PLpro yeast 0.8% and NS1 inh -12.2%.
Screening CCc1nnc(NS(=O)(=O)c2ccc(NC(=S)NC(=O)c3ccccc3)cc2)s1 returned Tb PYK inh -9.0%, LmPK inhibitor -3.2%, RE007 growth inh -8.6%, Sm TGR inh 39.8µM*, SARS PLpro yeast -11.7% and NS1 inh 23.9%.
`COc1cc(OC)cc(C(=O)Nc2ccc3c(c2)N(C2CCCC2)C(=O)c2ccccc2S3)c1` gave Tb PYK inh 0.1% and Sm TGR inh -1.2%.
CCCC(=O)Oc1c(Sc2ccc(Cl)cc2)c(C)nn1-c1ccccc1 was read as Tb PYK inh -28.9% and Sm TGR inh 2.9%.
COc1cc(Cl)c(C)cc1NC(=O)CSCc1nc(-c2ccc(OC)c(OC)c2)no1 was read as Tb PYK inh -1.6% and Sm TGR inh -3.3%.
Screening C=C[C@@H]1CN2CC[C@@H]1C[C@@H]2[C@H](O)c1ccnc2ccc(OC)cc12 returned NS1 inh -4.1%.
For CCCSCCCNC(=O)C1CCN(c2nc3ccccc3nc2C(F)(F)F)CC1 the results were Tb PYK inh -2.9% and Sm TGR inh -6.8%.
Screening CC1=C(C#N)C(=O)N(C2CCS(=O)(=O)C2)C(=O)/C1=C\c1ccco1 (stereo not drawn) returned LmPK inhibitor inconclusive, Sm TGR inh 8.91µM*, SARS PLpro yeast 2.3% and NS1 inh 18.0%.
CC1(C)CC(=O)C(c2c[nH]c3ccccc23)C(=O)C1 was read as Tb PYK inh -17.0%, LmPK inhibitor 1.3%, RE007 growth inh -2.8%, Sm TGR inh 20µM*, SARS PLpro yeast -1.3% and NS1 inh 3.6%.
Screening Cc1ccc(C=C2C(Cl)=C(Cl)C(Cl)=C2Cl)cc1 returned Tb PYK inh -15.1%, LmPK inhibitor -2.3%, RE007 growth inh -21.2%, Sm TGR inh 0.631µM*, SARS PLpro yeast -0.1% and NS1 inh 7.8%.
For C=CCn1c(O)c(N=NC(=S)Nc2ccccc2C)c2cc(S(=O)(=O)N3CCOCC3)ccc21 the results were Tb PYK inh -3.2%, LmPK inhibitor 2.6%, RE007 growth inh 18.2%, Sm TGR inh 0.0%, SARS PLpro yeast -4.3% and NS1 inh 12.6µM*.
For COc1cc2c(cc1OC)C(c1ccccc1)N(C(=O)c1ccco1)CC2 (stereo not drawn) the results were Tb PYK inh -5.9%, LmPK inhibitor 9.4%, RE007 growth inh 4.6%, Sm TGR inh -23.8%, SARS PLpro yeast -17.7% and NS1 inh -34.7%.
Screening Cc1ccc2c(=O)cc(C(=O)Nc3sc4c(c3C(=O)NCC3CCCO3)CCC4)oc2c1 (stereo not drawn) returned Tb PYK inh 0.8% and Sm TGR inh 0.9%.
`CC(=O)c1ccc(OCC(=O)N2CCCCC2)cc1` gave Tb PYK inh 0.7%.
`CS(=O)(=O)N1N=C(c2ccco2)CC1c1ccccc1Cl` (stereo not drawn) gave Tb PYK inh -3.3%, LmPK inhibitor 1.1%, RE007 growth inh 6.6%, Sm TGR inh 39.8µM*, SARS PLpro yeast -1.2% and NS1 inh 0.6%.
Screening COc1ccc(C(=O)N/C(=C\c2ccco2)C(=O)OCc2ccco2)cc1 returned Tb PYK inh -6.9%, LmPK inhibitor -2.9%, RE007 growth inh 1.0%, Sm TGR inh 28.2µM*, SARS PLpro yeast -2.0% and NS1 inh -11.2%.
For COc1ccc(Cn2c(C(=O)O)c(CNCc3ccccc3F)c3ccc(OC)cc32)cc1 the results were Tb PYK inh -5.3% and Sm TGR inh -1.7%.
For Cc1ccc2c(c1)N(CCCC(=O)NCc1cccc(F)c1)C(=O)CO2 the results were Tb PYK inh -10.5% and Sm TGR inh 6.9%.
Screening CCCCC(CCC(=O)O)(C(=O)OCC)c1csc(Nc2ccccc2)n1 (stereo not drawn) returned Tb PYK inh 1.6%, LmPK inhibitor 1.1%, RE007 growth inh -10.4%, Sm TGR inh -28.8%, SARS PLpro yeast 0.7% and NS1 inh 3.4%.
For CCCCOc1ccc(Cn2c(=O)sc3ccccc32)cc1 the results were Tb PYK inh 2.0% and Sm TGR inh 15.0%.
